Structures are written as SMILES. The campaign covered roughly 330,000 compounds. About 930 (0.28%) were called active.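 How the source made its calls: active means inhibition of at least 40% at 20 µM, with no more than 30% in the related APOBEC3A deaminase screen; inactive means the rest.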 Many of the other results were omitted from the sample, so actives are more common in it than they were.

The target of this assay is DNA dC->dU-editing enzyme APOBEC-3G (Homo sapiens) (UniProt Q9HC16). The assay can be described thus: inhibition of human A3G ssDNA deamination – biochemical, fluorescence, single-stranded DNA substrate, uHTS, primary screen (AID 493012).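 Further: plate controls were DMSO wells with A3G for no effect and wells lacking A3G enzyme for full effect.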 As to conditions: recombinant A3G, ssDNA deamination FAM/TAMRA fluorescence; at 20 µM; active compounds read high.
DNA dC->dU-editing enzyme APOBEC-3G (Homo sapiens), sequence (Q9HC16 whole entry, looked up): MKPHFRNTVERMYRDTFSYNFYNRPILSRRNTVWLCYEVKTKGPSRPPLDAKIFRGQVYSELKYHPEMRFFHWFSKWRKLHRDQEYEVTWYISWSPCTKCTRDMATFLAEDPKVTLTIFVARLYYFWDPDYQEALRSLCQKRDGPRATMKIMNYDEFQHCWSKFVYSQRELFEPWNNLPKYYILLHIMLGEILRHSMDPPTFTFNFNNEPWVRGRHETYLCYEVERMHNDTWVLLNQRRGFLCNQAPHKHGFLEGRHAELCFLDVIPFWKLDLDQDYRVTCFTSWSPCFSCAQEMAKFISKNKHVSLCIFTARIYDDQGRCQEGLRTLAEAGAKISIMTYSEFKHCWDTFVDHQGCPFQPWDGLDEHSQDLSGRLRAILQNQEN
Consider `COc1ccccc1/C=C/C=N/n1c(-c2ccc(Cl)cc2Cl)n[nH]c1=S`, for which the inhibition (usually the relative decrease from the control value, in per cent) is -7.26% (inactive).

For `C/C=C(/C)C(=O)Nc1cccc(C2=NOC3(C2)C[C@@H](C(N)=O)N(C(=O)C2(C)CC2)C3)c1` (some centres not stated), the inhibition was -16% (inactive).

Consider `COc1cc(OC)c(NC(=O)C2CCCN2C(=O)OCc2ccccc2)cc1Cl` (configuration not stated), for which the inhibition was -7.18% (inactive).

Consider `O=C(Cn1cnc([N+](=O)[O-])n1)NCCc1ccccc1`, for which the inhibition was 61.5% (active).

With `S=c1[nH]nc(-c2ccncc2)n1/N=C/c1ccccc1Cl`, the inhibition is 73.5% (active).

On to `O=c1cnnc(Nc2ccccc2)[nH]1`, for which the inhibition was -1.93% (inactive).

`NC(=O)C1CCN(C(=O)c2ccc(F)c(S(=O)(=O)N3CCOCC3)c2)CC1`: the inhibition is -4.4% (inactive).

Consider `CCOC(=O)c1ccc(Nc2cc3ccccc3c(=O)[nH]2)cc1`, for which the inhibition was -6.08% (inactive).

Regarding `CCOc1ccc(Br)cc1S(=O)(=O)Nc1cccc(S(=O)(=O)N(CC)CC)c1`, the inhibition is -8.57% (inactive).

Regarding `COc1ccc(N2CC(C(=O)NCCS(=O)(=O)N3CCN(c4ccccc4)CC3)CC2=O)cc1` (configuration not stated), the inhibition was -3.81% (inactive).

Regarding `CCN(CC)CC(=O)Nc1sc2c(c1C(=O)c1ccccc1C)CCC2`, the inhibition was 1.14% (inactive).

Turning to `CCc1ccc2nc3sc(C(=O)Nc4nnc(CC)s4)c(N)c3cc2c1`, the inhibition is -0.825% (inactive).

Consider `Cc1cc(C)n(C(=O)c2ccc(C)c(S(=O)(=O)N3CCOCC3)c2)n1`, for which the inhibition was 0.652% (inactive).

For `CCc1c(C)[nH]c(=S)c(C#N)c1C`, the inhibition was 40.3% (active).

Turning to `COc1cc(C(=O)Nc2ncccc2C)ccc1OCC(=O)N1CCOCC1`, the inhibition was -6.99% (inactive).

With `CCCNC(=S)N1CCC(NC(=O)C23CC4CC(CC(C4)C2)C3)CC1`, the inhibition is -5.11% (inactive).

As for `S=c1[nH]nc(-c2cc(-c3ccsc3)n[nH]2)n1-c1ccccc1`, the inhibition is 20.5% (inactive).

On to `Cc1ccc(NC(=O)CN(C)C(=O)c2ccc(Cl)c(S(=O)(=O)NCc3ccco3)c2)cc1`, for which the inhibition is -5.2% (inactive).

In the case of `CC(C)(C)n1nnnc1C(c1ccc2ncccc2c1)N1CCSCC1` (configuration not stated), the inhibition is 1.72% (inactive).

As for `COc1ccccc1OCC(=O)Nc1c2c(nn1-c1ccc(F)cc1)CS(=O)(=O)C2`, the inhibition was -3.56% (inactive).

In the case of `Cc1cc(C)c2c(-c3ccc(F)cc3)c(C#N)c(=O)n(C)c2n1`, the inhibition is 53.9% (active).

Turning to `COc1cccc(NCCC(=O)c2cccc([N+](=O)[O-])c2)c1`, the inhibition is 1.63% (inactive).

With `Nc1ccccc1SC(C[N+](=O)[O-])c1ccccc1` (configuration not stated), the inhibition was 75.7% (active).

Consider `COc1ccc(C2CC(c3ccc([N+](=O)[O-])cc3)=NN2C(C)=O)cc1` (configuration not stated), for which the inhibition was 1.76% (inactive).

For `COC(=O)c1cccc(-n2[nH]nnc2=S)c1`, the inhibition is 59% (active).

Consider `Cc1ccc([N+](=O)[O-])c(OCCCNCC(C)O)c1` (configuration not stated), for which the inhibition is -8.53% (inactive).

As for `Cc1ccccc1N1CC(C(=O)Nc2ccc3c(c2)OCO3)CC1=O` (configuration not stated), the inhibition is -5.81% (inactive).

Take `COc1ccc(OC)c(NC(=O)c2sc3nc(C)cc(C)c3c2N)c1`: the inhibition is -11% (inactive).

Turning to `Nc1nonc1-n1nnc(C(=O)N/N=C/c2ccc(Cl)cc2)c1-c1ccc2c(c1)OCO2`, the inhibition is 1.23% (inactive).

Consider `Cc1ccc(OCc2n[nH]c(=S)n2-c2ccccc2)cc1`, for which the inhibition is 9.43% (inactive).

With `CSCCC(NS(=O)(=O)c1ccc(C)cc1)C(=O)NCCc1c[nH]c2ccccc12` (configuration not stated), the inhibition is -1.39% (inactive).

In the case of `CC(=O)N(C1=C(Cl)C(=O)c2ccccc2C1=O)c1ccc(C(=O)O)cc1`, the inhibition is 89.2% (active).

For the molecule `COC(=O)c1cccc(NC(=O)c2cccc(N3C(=O)CCC3=O)c2)c1`, the inhibition is -9.31% (inactive).

`Cc1ccc(S(=O)(=O)N2CCN(S(=O)(=O)N3CCOCC3)CC2)cc1`: the inhibition is -5.83% (inactive).

As for `CN(C)c1ccc(C(CNC(=O)c2ccc(F)cc2)c2c[nH]c3ccccc23)cc1` (configuration not stated), the inhibition was -2.56% (inactive).

Turning to `COCCN1C(=O)C(=O)/C(=C(/O)c2ccc(S(=O)(=O)N3CCOCC3)cc2)C1c1ccc(O)c(OC)c1` (configuration not stated), the inhibition was -1.29% (inactive).

Consider `CCCN1C2CCCC1CC(NC(=O)NC13CC4CC(CC(C4)C1)C3)C2` (configuration not stated), for which the inhibition was -7.31% (inactive).
